# Assays:
# [1] = biological target: T1, GST-Nv-NF-kB (Ser allele) (Nematostella vectensis, UniProt A7UNT2 2-411); assay: protein-binding microarray (PBM); PBM: ~300 nM protein, 6 mM HEPES pH 7.8, 80 mM KCl, 0.5 mM EDTA, 0.5 mM EGTA, 6% glycerol, 35 ng/ul poly-dIdC, 1% milk, 1 h, room temperature; Ap Aiptasia and Nv Nematostella (sea anemones) / Co Capsaspora / Aq Amphimedon (sponge) / Dm Drosophila / Hu human; RHD is the Rel homology domain; high values mean tight binding; conditions: dsDNA, one strand shown
# T1 sequence: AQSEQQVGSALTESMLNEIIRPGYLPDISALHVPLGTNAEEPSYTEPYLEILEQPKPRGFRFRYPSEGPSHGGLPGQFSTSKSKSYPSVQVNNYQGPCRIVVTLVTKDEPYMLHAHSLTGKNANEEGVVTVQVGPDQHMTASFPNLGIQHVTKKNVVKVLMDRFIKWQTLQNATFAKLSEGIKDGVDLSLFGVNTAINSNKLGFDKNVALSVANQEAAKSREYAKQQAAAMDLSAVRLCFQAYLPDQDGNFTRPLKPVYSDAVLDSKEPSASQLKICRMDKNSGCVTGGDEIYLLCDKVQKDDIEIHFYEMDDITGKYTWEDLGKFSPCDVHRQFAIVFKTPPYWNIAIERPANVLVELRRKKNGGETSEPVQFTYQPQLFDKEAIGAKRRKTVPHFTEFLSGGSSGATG
# GST-Hu-p50 = GST-Hu-p50 (Homo sapiens, UniProt P19838 7-356); assay: as above; conditions: dsDNA, one strand shown
# Sequence of GST-Hu-p50 (P19838 7-356): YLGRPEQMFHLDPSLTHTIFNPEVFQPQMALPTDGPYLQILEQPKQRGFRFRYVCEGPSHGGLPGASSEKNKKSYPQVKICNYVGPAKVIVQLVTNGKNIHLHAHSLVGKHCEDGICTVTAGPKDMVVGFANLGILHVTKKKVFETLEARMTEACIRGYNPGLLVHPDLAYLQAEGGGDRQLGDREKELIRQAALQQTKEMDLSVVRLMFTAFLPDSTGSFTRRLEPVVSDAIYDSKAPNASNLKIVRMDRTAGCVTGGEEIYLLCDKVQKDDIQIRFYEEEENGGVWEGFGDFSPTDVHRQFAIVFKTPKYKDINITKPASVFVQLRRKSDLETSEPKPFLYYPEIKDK
Sequence,binding signal [1] [z-score],binding signal (GST-Hu-p50) [z-score]
CCGATTAACATCAGGAATACCCCTGATGTTAATCGGGTCTTGATTCGCTTGACGCTGCTG,4.15,5.04
CCGATTAACATCAAAAAAAGTACTGATGTTAATCGGGTCTTGATTCGCTTGACGCTGCTG,1.16,1.52
CCGATTAACATCAGGAGATACCCTGATGTTAATCGGGTCTTGATTCGCTTGACGCTGCTG,1.65,2.58
CCGATTAACATCAACTCGGGAAATGATGTTAATCGGGTCTTGATTCGCTTGACGCTGCTG,2.66,1.46
CCGATTAACATCAATATTTACCCTGATGTTAATCGGGTCTTGATTCGCTTGACGCTGCTG,5.12,3.16
CCGATTAACATCAGGAGTTACCCTGATGTTAATCGGGTCTTGATTCGCTTGACGCTGCTG,1.4,2.44
CCGATTAACATCAGGGTTTTTTATGATGTTAATCGGGTCTTGATTCGCTTGACGCTGCTG,4.61,4.89
CCGATTAACATCAGGAAAAACCCTGATGTTAATCGGGTCTTGATTCGCTTGACGCTGCTG,3.96,4.56
CCGATTAACATCAGGGAATTCGATGATGTTAATCGGGTCTTGATTCGCTTGACGCTGCTG,4.38,2.58
CCGATTAACATCAGGGACCTCCCTGATGTTAATCGGGTCTTGATTCGCTTGACGCTGCTG,1.67,3.27
CCGATTAACATCAATACACCCCCTGATGTTAATCGGGTCTTGATTCGCTTGACGCTGCTG,4.34,4.34
CCGATTAACATCAGGAATTCACCTGATGTTAATCGGGTCTTGATTCGCTTGACGCTGCTG,2.04,3.81
